# Compound activity: PubChem, National Center for Advancing Translational Sciences (NCATS)
# Most compounds without a hit are left out; they make up all but 19% or so of the library.
# HT1080 IDH1KD tx: toxicity to HT-1080 IDH1 knockdown cells (counter line); HT-1080 IDH1 knockdown viability, ATP luminescence, 48 h; Potency, µM (doses to about 46.1 µM), without a hit: top-dose activity, negative = toxicity, hits mostly cytotoxic; 360,000 compounds, 2% hits;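 note: potency is the fitted concentration of half-maximal effect; 0% = DMSO wells and -100% = cell-free medium wells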
#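 Viability of IDH1-knockdown HT-1080 fibrosarcoma cells was assessed by CellTiter-Glo after 48 h at 37 °C with titrated compound; concentration-effect curves were classified by fit quality and response size.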
# uPA generation: blocks generation of uPA at the cell surface | cell surface uPA generation assay, qHTS | Potency, µM (titrated, usually from 38.3 µM), without a hit: top-dose activity change, negative = inhibition, most hits filed as inhibitors | 330,000 compounds, 0.31% hits; active = well fitted inhibition curve with a large enough effect; inconclusive = small, poorly fitted or top-dose-only effect; inactive = no such curve, though single readings can be large or run the other way; tested in mouse RAW 264.7 cells; note: potency is the fitted concentration of half-maximal effect; nearly all actives have a fitted effect of over 55% in size
# TDP1 cell CPT: DT40-hTDP1 cell growth loss with CPT. chicken DT40 Tdp1-/-;hTDP1 cells + 20 nM CPT, ATP luminescence, 48 h. Potency, µM (titrated, usually from 46.2 µM), for the others: at the top dose activity change, negative = growth inhibition, hits mostly inhibitors. 420,000 compounds, 12% hits. AID 686979; note: potency is the fitted concentration of half-maximal effect; nearly all actives have a fitted effect of over 55% in size
#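 Chicken DT40 Tdp1-/- cells complemented with human TDP1, 400 cells/well, exposed to compounds plus 20 nM camptothecin for at least 48 h at 37 C; viability read as ATP content by CellTiter-Glo luminescence.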
# DT40 TDP1 no CPT: qHTS for Inhibitors of human tyrosyl-DNA phosphodiesterase 1 (TDP1): qHTS in cells in absence of CPT. DT40 Tdp1-/- hTDP1 cells, no CPT, ATP luminescence, 48 h. Potency, µM (top dose mostly 46.2 µM), without a hit: at the top dose activity change, negative = growth inhibition, usual class: inhibitors. 420,000 compounds, 15% hits. AID 686978, 2013; note: potency is the fitted concentration of half-maximal effect; nearly all actives have a fitted effect of over 55% in size
#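 A cellular qHTS used chicken DT40 cells lacking endogenous Tdp1 but carrying stably transfected human TDP1. Compounds were applied without camptothecin, and cell growth kinetics were judged by ATP-dependent luminescence after ≥48 hr.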
# IL-1B inflam inh: blocks inflammasome-driven IL-1 beta release. AID 743279. 360,000 compounds, 4.7% hits. activity change, % at 57.5 µM. THP-1 LPS/ATP IL-1B secretion, AlphaLISA, 16 h; hits give low values; in the data active = activity change below about -50%; inconclusive = mostly about -30% to -49%
#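 Secreted IL-1B measured by AlphaLISA bead assay after 16 h compound exposure of THP-1 cells; compounds (final up to 57.5 uM) added 1 h before LPS (250 ng/mL) and ATP (1.25 mM) stimulation; lower signal means less secretion.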
# HT1080NT lethal: kills 2HG-producing HT-1080-NT fibrosarcoma cells | HT-1080-NT fibrosarcoma viability, CellTiter-Glo ATP luminescence, 48 h | Potency, µM (series often up to 46.1 µM), without a hit: top-dose activity, negative = less viability, actives largely listed as cytotoxic | 360,000 compounds, 1.6% hits;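 note: NT is the 2HG producing partner of a matched IDH1 knockdown line; potency is the fitted concentration of half-maximal effect; 0% = DMSO-treated cells and -100% = media-only wells without cells; nearly all actives have a fitted effect of over 55% in size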
#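 Viability by CellTiter-Glo luminescence after 48 h compound exposure at 37C of HT-1080-NT cells (750/well, RPMI, 5% FBS). % activity scaled between DMSO wells and medium-only wells, then curve-fitted and categorized by curve class.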
# * hit, by the source's call; ? = inconclusive; . = no result shown; ! = not active in a repeat; [ ] = another dose, or the depositor's remark. Unless noted, calls come from the whole dose curve; as a rule, active = well fitted curve in the direction sought with a large enough effect; inconclusive = small, poorly fitted or top-dose-only effect, or another doubt; inactive = no such curve, though single readings can be large; an effect the other way counts as inactive or inconclusive. Unless noted, % is set by controls: 0 for no effect and ±100 for the full control effect.
SMILES,HT1080 IDH1KD tx,uPA generation,TDP1 cell CPT,DT40 TDP1 no CPT,IL-1B inflam inh,HT1080NT lethal
Clc1cccc(-c2nc3ccccn3c2Nc2ccc3c(c2)OCCO3)c1,.,.,?,8.2µM*,.,.
COc1ccc(CCn2c(=S)[nH]c(=O)c3nccnc32)cc1OC,-5%,.,6.3µM*,3.2µM*,.,3%
O=C(CN(C(=O)CCC(=O)Nc1nccs1)c1ccc(F)cc1)NCc1ccccc1,-1%,-1%,-5%,?,-3,0%
CCOCCCNC(=O)c1ccc(N2CCCC2)c(NS(=O)(=O)c2ccc(C)cc2)c1,2%,-19%,?,?,-9,4%
CCNC(=S)N(CCc1c(C)[nH]c2ccc(C)cc12)Cc1cccs1,?,5%,?,?,-53*,?
Cc1cccc(C)c1NC(=O)C(CCc1ccccc1)N1CCC(c2ccccc2)CC1 (configuration not stated),-1%,.,16µM*,18µM*,2,4%
COc1ccccc1CNCC(O)(c1ccc(F)cc1)c1ccc(F)cc1,-12%,15%,18µM*,13µM*,-26,-17%
COc1cccc(NC(=O)N(CCC(C)C)C2CCN(C(C)C)CC2)c1,.,.,-5%,?,.,.
CSCc1cc(N2CCCC2)nc(-c2ccccc2)n1,0%,-4%,8%,?,-19,-6%
COC(=O)c1c(NC(=O)c2c(-c3ccccc3Cl)noc2C)sc2c1CCC2,-10%,6%,18µM*,18µM*,0,-2%
COc1ccc(S(=O)(=O)NCC(c2ccco2)N2CCN(c3ccccc3F)CC2)cc1C (configuration not stated),.,.,21µM*,18µM*,.,.
Cn1cc(C(=O)c2ccc(Cl)cc2Cl)cc1C(=O)N/N=C(\N)COc1cccc(C(F)(F)F)c1,?,-14%,?,?,-6,?
CN1CC[C@H](CN2c3ccccc3Sc3ccccc32)C1,.,.,?,13µM*,.,.
COc1ccccc1NC(=O)c1cc(S(=O)(=O)NCCC2=CCCCC2)ccc1F,.,.,23µM*,?,.,.
O=C(NCCc1nc2ccccc2[nH]1)c1cc([N+](=O)[O-])cc([N+](=O)[O-])c1,2%,2%,-7%,2%,27,1%
O=C(NCc1nc2ccccc2[nH]1)c1ccco1,13%,5%,2%,9%,-3,17%
O=S1(=O)CC(N2CC=CC2)CN1Cc1ccc(F)cc1 (configuration not stated),-2%,.,?,-10%,-9,-2%
C=CCNc1nc2cc(-c3ccccc3C)sc2c(=O)n1C,9.2µM*,.,15µM*,10µM*,58,15µM*
Cc1ccc(N/N=C(\Cc2nc3ccccc3[nH]2)c2ccccc2)cc1,0.92µM*,-6%,0.82µM*,0.65µM*,0,1.3µM*
Cc1cccc(NC(=O)C(C)OC(=O)c2ccccc2NS(=O)(=O)c2cc(C)c(C)c([N+](=O)[O-])c2)c1 (configuration not stated),-5%,5%,16µM*,?,4,-4%
COc1cccc(CNC(=O)CCCc2cn(C)c3ccccc23)c1,-2%,4%,0%,5%,-23,1%
Cc1nn(C)c(C)c1/C=C/C(=O)c1ccc(Cl)cc1Cl,-23%,-6%,8.2µM*,13µM*,-68*,-17%
Cc1cccc(N=C2NC(=O)/C(=C/c3cccn3C)S2)c1C,?,-1%,?,8.2µM*,-3,-18%
Cc1cc(C(=O)CN2C(=O)c3cccc(N)c3C2=O)c(C)n1Cc1cccs1,-15%,-9%,?,21µM*,-19,-11%
Cc1ccc(Cn2c(C3CCCN3c3nc(C)cs3)nc3cc(C(F)(F)F)ccc32)cc1 (configuration not stated),-17%,-2%,?,21µM*,-18,-27%
SMILES,HT1080 IDH1KD tx,uPA generation,TDP1 cell CPT,DT40 TDP1 no CPT,IL-1B inflam inh,HT1080NT lethal
O=C(c1ccco1)N1CCCN(Cc2cn[nH]c2-c2ccc(-c3ccccc3)cc2)CC1,-16%,0%,-6%,?,-82*,-18%
Oc1ccc2ccccc2c1CNc1ccc(Br)cc1,-26%,-17%,16µM*,?,-9,?
COc1cc(NS(=O)(=O)c2ccc3c(c2)CCCN3C(C)=O)cc(OC)c1OC,.,.,8.2µM*,9.2µM*,.,.
CC(C)NCCCCOc1ccc(Br)cc1Cl,?,?,23µM*,18µM*,-7,?
CCOc1cc(/C=N/NC(=O)c2c(-c3ccccc3)noc2C)ccc1O,3%,-15%,-23%,-7%,38,2%
CCCCn1c(CN2CCN(c3cccc(Cl)c3)CC2)nc2c1c(=O)[nH]c(=O)n2C,3.5µM*,?,3.3µM*,3.3µM*,39,5µM*
O=C(Oc1ccc[nH]c1=O)C1CC1,?,.,-8%,-10%,-16,?
COCCn1c(SCC(=O)Nc2ccccc2OC)nc2c(oc3ccccc32)c1=O,-16%,15%,?,?,-22,0%
CCCc1cc(=O)oc2cc(OC(=O)CN3C(=O)NC4(CCCC4)C3=O)ccc12,-3%,5%,-21%,-27%,2,-4%
O=C1c2cccc3c([N+](=O)[O-])ccc(c23)C(=O)N1CCc1ccccn1,-16%,-4%,13µM*,5.2µM*,-21,2%
Cc1cc2oc(=O)cc(-c3ccccc3)c2c(C)c1-c1ccc(C#N)cc1,-3%,-11%,16µM*,16µM*,39,-15%
Cc1cc(C(=O)CN2C(=O)NC3(CCCCC3C)C2=O)c(C)n1Cc1cccs1 (configuration not stated),-4%,5%,-16%,?,-6,-4%
Cc1nc(CC(=O)Nc2ccc(C(N)=O)cc2)cs1,.,.,8%,2%,.,.
Cc1ccc(-n2c(=O)c3ccc(C(=O)NCc4ccco4)cc3n(Cc3cccc(Cl)c3)c2=O)cc1,.,.,-22%,?,.,.
COc1ccc(C(=O)c2sc(Nc3ccccc3)nc2N)cc1,-18%,35%,?,?,-77*,-16%
O=C(NCC(c1ccco1)S(=O)(=O)c1cccs1)c1ccc(Cl)cc1 (configuration not stated),.,.,-26%,?,.,.
Cc1ccc(NC(=S)N2CCCCC2CO)cc1C (configuration not stated),14%,.,0%,-6%,15,?
Cc1ccc(-c2ccc(=O)n(Cc3cc(C)ccc3C)n2)cc1,?,5%,?,21µM*,?,-13%
